Measurements taken from PubChem BioAssay (NCI).
About 83,000 compounds went through this panel and 20% of them were active in at least one assay; those are over-represented in the sample as a whole.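 Interpretation: 100, growth as untreated; towards 0, rising growth inhibition; 0, no net growth; 0 to -100, cell death. Compounds scoring below 10 were considered active.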 Values without a mark were called inactive. Calls of active or inactive are those of the source.

What was measured:
Experiment in all cases: NCI-60 one-dose screen, 48 h (100 = growth as untreated, 0 = no growth, -100 = all killed)
Conditions in all cases: 10 µM unless noted
NCI-H23 lung = system: NCI-H23 lung
NCI-H226 lung = system: NCI-H226 lung
NCI-H322M lung = system: NCI-H322M lung
HOP-62 NSCLC = system: HOP-62 NSCLC
NCI-H460 lung = system: NCI-H460 lung
A549/ATCC NSCLC = system: A549/ATCC NSCLC
786-0 renal = system: 786-0 renal
COLO 205 colon = system: COLO 205 colon
DU-145 prostate = system: DU-145 prostate
K-562 leukemia = system: K-562 leukemia
MALME-3M melanoma = system: MALME-3M melanoma
MDA-MB-231 breast = system: MDA-MB-231 breast
RXF 393 renal = system: RXF 393 renal
SF-268 CNS = system: SF-268 CNS
SF-295 CNS = system: SF-295 CNS
SF-539 CNS = system: SF-539 CNS
UACC-257 melanoma = system: UACC-257 melanoma
M14 melanoma = system: M14 melanoma

Structure (SMILES)	growth (NCI-H23 lung)	growth (NCI-H226 lung)	growth (NCI-H322M lung)	growth (HOP-62 NSCLC)	growth (NCI-H460 lung)	growth (A549/ATCC NSCLC)	growth (786-0 renal)	growth (COLO 205 colon)	growth (DU-145 prostate)	growth (K-562 leukemia)	growth (MALME-3M melanoma)	growth (MDA-MB-231 breast)	growth (RXF 393 renal)	growth (SF-268 CNS)	growth (SF-295 CNS)	growth (SF-539 CNS)	growth (UACC-257 melanoma)	growth (M14 melanoma)
CC(=O)N1CCN(CCNC(=O)n2cc(-c3ccncc3)c(-c3cc(O)cc(Cl)c3)n2)CC1	99.7%	102%	106%	94.2%	89%	102%	67.8%	86.8%	89.5%	53.5%	31.9%	82.5%	65.2%	96%	80.5%	71.6%	-34% (active)	5.16% (active)
N#Cc1c2ncccc2c2nnc3cc(Cl)c(Cl)cc3n12	88.6%	104%	100%	82.7%	100%	107%	108%	113%	89.2%	91%	79.6%	67%	116%	90.6%	105%	97.1%	95.3%	100%
CC(C)CCCCCOC(=O)c1ccccc1SSc1ccccc1C(=O)OCCCCCC(C)C	108%	97.3%	132%	99.8%	108%	99.2%	104%	109%	112%	96.3%	110%	99.5%	120%	110%	105%	99.4%	102%	104%
CC(=O)NCCN	111%	97.5%	108%	108%	109%	96.6%	98.3%	106%	116%	101%	100%	101%	90.1%	108%	101%	94.9%	86.9%	108%
O=C(OCC1CC2(Cl)C(Cl)=C(Cl)C1(Cl)C2(Cl)Cl)C1C(C(=O)OCC2CC3(Cl)C(Cl)=C(Cl)C2(Cl)C3(Cl)Cl)C2(Cl)C(Cl)=C(Cl)C1(Cl)C2(Cl)Cl (stereo not drawn)	105%	99.2%	98.4%	108%	114%	103%	94%	99.7%	97.4%	94.7%	98.6%	109%	104%	100%	94.8%	97.9%	113%	–
O=C(N/N=C/c1coc2ccccc2c1=O)c1cc2oc(-c3ccccc3)cc2[nH]1	113%	114%	89.4%	95.9%	105%	105%	106%	94.3%	93.8%	82.6%	-5.98% (active)	96.8%	82%	96.2%	103%	89.8%	118%	–
Cc1ccc(NC(=O)CCl)cc1Cl	89.2%	103%	97.1%	98.9%	105%	106%	117%	122%	111%	87.3%	78.7%	89.4%	102%	103%	81.2%	108%	90.5%	104%
CCCCCCCCCCC(C[N+](C)(C)C/C=C/c1ccccc1)C(O)c1ccccc1 (stereo not drawn)	7.14% (active)	29%	46.7%	-30.3% (active)	5.75% (active)	54.5%	-5.14% (active)	-89.2% (active)	1.19% (active)	-35.9% (active)	-28.6% (active)	-55.9% (active)	-54.3% (active)	-0.479% (active)	35.6%	40.5%	21%	6.02% (active)
O=c1[nH]c2cc(O)ccc2n2cc3c(F)cccc3c12	39.6%	60.8%	29.4%	21.1%	2.7% (active)	22%	28.7%	66.2%	33.9%	24.3%	40.3%	52.4%	4.74% (active)	19.4%	15.4%	16.6%	51.2%	25.2%
CCn1cnc(C[C@H](NC(=O)[C@@H](NC(=O)Nc2cc(C(F)(F)F)cc(C(F)(F)F)c2)C(C)(C)C)C(=O)OC)c1	-84.2% [100 µM] (active)	-49.5% [100 µM] (active)	-96.3% [100 µM] (active)	-95.5% [100 µM] (active)	-57.2% [100 µM] (active)	-80.1% [100 µM] (active)	-83.9% [100 µM] (active)	-80% [100 µM] (active)	-95.1% [100 µM] (active)	-47% [100 µM] (active)	-82.5% [100 µM] (active)	-93.6% [100 µM] (active)	-83.7% [100 µM] (active)	-89.2% [100 µM] (active)	-88.6% [100 µM] (active)	-93.4% [100 µM] (active)	-96.2% [100 µM] (active)	-90.8% [100 µM] (active)
COC(=O)/C=C1/CCCCC1(C)C(=O)OC (stereo not drawn)	109%	102%	105%	105%	107%	101%	96.4%	120%	112%	103%	109%	110%	106%	110%	120%	119%	98.4%	101%
COCn1c(C(=O)OC)cc2oc(/C=C3/SC(=S)N(N)C3=O)cc21	103%	115%	77.5%	122%	105%	105%	96.5%	110%	94.1%	63.7%	45.8%	110%	27.6%	73.1%	82.3%	90.3%	113%	–
CCCCCCCCCCCCCCCCNC(=S)N/N=C/c1ccc(OC)cc1	103%	98.6%	108%	117%	104%	96.1%	95.3%	115%	104%	105%	103%	95.1%	92%	107%	84.9%	91.7%	99.3%	96.1%
CCCC[N+](C)(N)CCCC	112%	105%	103%	97.6%	102%	103%	97.1%	122%	111%	103%	107%	108%	115%	112%	94.5%	101%	106%	100%
O=C(Nc1ccc(-n2cc(-c3ccncc3)c(-c3ccc(Cl)c(O)c3)n2)cc1)Nc1ccc(Cl)c(C(F)(F)F)c1	3.39% (active)	68.2%	12%	-7.48% (active)	-29.3% (active)	6.06% (active)	-44.8% (active)	-66.5% (active)	23.2%	8.1% (active)	-13.6% (active)	-24.8% (active)	-47.8% (active)	23.3%	-44.5% (active)	2.77% (active)	-9.1% (active)	-58.6% (active)
N#Cc1ccc(OCc2nc(N)nc(N)c2-c2ccc(Cl)c(Cl)c2)cc1	36.3%	45.8%	40.6%	9.96% (active)	14.1%	7.74% (active)	25.8%	45.5%	34.3%	12.6%	49.5%	50.7%	46%	33.6%	3.74% (active)	22.7%	22.8%	27.6%
COc1ccc(C(=O)NCCNc2nccc(-c3c(-c4ccc(F)cc4)nc4sccn34)n2)cc1	70.7%	54.8%	68.1%	64.8%	26.1%	34%	48.9%	47%	59.1%	59.5%	76%	62.2%	72%	59.2%	61.6%	79.1%	89%	55.6%
